Screening data: PubChem BioAssay, several laboratories
Hits are enriched below; roughly 2.8% of the tested compounds scored in any of these assays.
p47phox inh – blocks human p47phox regulatory protein of NADPH oxidases; P14598; p47phox/p22phox peptide binding, fluorescence polarization, 2 h; inhibition, % at 24.7 µM; 0.53% of 220,000 active; AID 1274;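 active = inhibition above about 30%, limit read from the data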
Wee1 stabilizer – inhibitors of human Wee1 degradation. P30291. HeLa Luc-Wee1K328M stability, luciferase luminescence; 100% = proteasome inhibitor MG132 effect. reporter increase, % at 5 µM. 1.2% of 220,000 active. AID 1321;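 active = activation above the mean of all tested compounds plus 3 SD, set per screening run, cut at about 8.8% in these data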;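 also: cells exposed to compound for 20 h before luminescence read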
Target sequence (P30291 whole entry K328M): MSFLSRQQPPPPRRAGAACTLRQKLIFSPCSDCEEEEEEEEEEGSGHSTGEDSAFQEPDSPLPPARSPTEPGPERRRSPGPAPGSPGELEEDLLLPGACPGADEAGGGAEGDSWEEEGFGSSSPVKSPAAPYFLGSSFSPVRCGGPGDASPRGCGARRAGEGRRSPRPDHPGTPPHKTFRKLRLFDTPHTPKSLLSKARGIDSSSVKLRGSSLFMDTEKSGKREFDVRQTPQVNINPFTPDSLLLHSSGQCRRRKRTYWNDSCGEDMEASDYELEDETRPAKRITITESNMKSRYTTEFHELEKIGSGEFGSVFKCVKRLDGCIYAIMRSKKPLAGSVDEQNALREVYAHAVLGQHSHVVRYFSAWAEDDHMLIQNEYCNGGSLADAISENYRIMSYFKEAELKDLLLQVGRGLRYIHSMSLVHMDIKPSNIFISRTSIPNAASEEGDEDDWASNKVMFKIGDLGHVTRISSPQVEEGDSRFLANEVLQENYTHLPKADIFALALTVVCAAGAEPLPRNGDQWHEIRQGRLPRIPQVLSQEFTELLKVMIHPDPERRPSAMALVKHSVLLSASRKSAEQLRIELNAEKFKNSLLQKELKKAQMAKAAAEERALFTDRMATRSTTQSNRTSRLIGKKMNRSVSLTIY
HSV augment – HSV replication enhancement. HSV replication augmentation in cells, fold increase. maximum fold increase. 0.005% of 220,000 active; in the data active = maximum fold increase above about 1.5; tested in PC3 cells
EP2 mod – modulators of human EP2 prostaglandin E2 receptor; 0.83% of 260,000 active; EP2-expressing cells, cAMP HTRF FRET, PGE2 co-stimulation; induction, % at 25 µM;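 active = compounds whose cAMP rise, as percent of the full-agonist control response, exceeds 60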;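 also: rat C6 glioma line stably carrying human EP2 under a CMV promoter; the protocol text gives 20 µM as final concentration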
PGE2 EP2 inh – blocks the human prostaglandin E2 receptor EP2; C6 glioma cells expressing human EP2, cAMP TR-FRET; cells stimulated with saturating PGE2; 0.52% of 260,000 active; inhibition, % at 25 µM; AID 1422;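 active = percent inhibition above 40 after rounding to a whole number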;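 also: rat C6 glioma host cells with rolipram phosphodiesterase inhibitor present; the protocol text gives 20 µM as final concentration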
Furin inhibitor – blocks human furin protease activity. P09958. 0.061% of 220,000 active. purified furin, fluorogenic substrate cleavage. inhibition, % at 20 µM or 30 µM. AID 463115; in the data active = inhibition above about 25%
Large screens that a line does not name were inactive.

c1ccc(C[n+]2cccc(-c3cc4ccccc4[nH]3)c2)cc1	PGE2 EP2 inh 59 (no result: p47phox inh, Wee1 stabilizer, HSV augment, Furin inhibitor)
COCCNC(=O)CN(c1cc(C(F)(F)F)ccc1Cl)S(C)(=O)=O	Wee1 stabilizer 10
CCOC(=O)N1CCN(C(=O)c2oc3ccc(S(=O)(=O)N4CC(C)CC(C)C4)cc3c2C)CC1 (centres undefined)	none
COc1ccc(OC)c(CCNC(=O)Cn2sc3nc(C)cc(C)c3c2=O)c1	PGE2 EP2 inh 112
Cc1ccc(N2CC(C(=O)NC3CCCC3)CC2=O)cc1 (centres undefined)	PGE2 EP2 inh 50.0 (no result: p47phox inh, Wee1 stabilizer, HSV augment, Furin inhibitor)
O=C(O)Cn1cccc1C(=O)c1ccccc1	Wee1 stabilizer 9.2
Clc1ccccc1-c1ncc2ccccn12	Wee1 stabilizer 8.9
CC(C)(C)c1ccc(C(O)CN2CCC(O)(c3ccc4c(c3)OCO4)CC2)cc1 (centres undefined)	none (no result: p47phox inh, Wee1 stabilizer, HSV augment, Furin inhibitor)
CC(C)(C)NCC(O)c1cc(O)cc(O)c1 (centres undefined)	none
COc1ccc([C@@H](Nc2ncccn2)c2cc3c(cc2O)OCO3)cc1	PGE2 EP2 inh 52.7 (no result: p47phox inh, Wee1 stabilizer, HSV augment, Furin inhibitor)
Cc1ccc(NC(=O)C2Cc3ccccc3CN2S(=O)(=O)c2cccs2)cc1 (centres undefined)	none (no result: p47phox inh, Wee1 stabilizer, HSV augment, Furin inhibitor)
Cc1ccc2nc3sc(C(=O)Nc4c(C)[nH]c(=O)[nH]c4=O)c(N)c3cc2c1	none
Nc1[nH]c(=S)[nH]c(=O)c1N=Nc1c(Br)cc(S(N)(=O)=O)cc1Br	PGE2 EP2 inh 51 (no result: p47phox inh, Wee1 stabilizer, HSV augment, Furin inhibitor)
CCOC(=O)C(C)Sc1nc(-c2ccccc2)ccc1C#N (centres undefined)	EP2 mod 62 (no result: p47phox inh, Wee1 stabilizer, HSV augment, Furin inhibitor)
CCOc1ccccc1N(CC(=O)NCc1ccco1)S(=O)(=O)c1ccc(Cl)cc1	none (no result: p47phox inh, Wee1 stabilizer, HSV augment, Furin inhibitor)
Cc1cc(C)c2c(=O)n(CC(=O)Nc3cccc(Cl)c3C)sc2n1	PGE2 EP2 inh 44
CCOC(=O)COc1cc(-n2c(=S)[nH]c3cc(OC)c(OC)cc3c2=O)c(Cl)cc1Cl	p47phox inh 37.4
CC1(C)O[C@@H]2O[C@H]([C@@H]3COC(C)(C)O3)[C@H](N)[C@@H]2O1	none (no result: p47phox inh, Wee1 stabilizer, HSV augment, Furin inhibitor)
CC(=O)OCCCN1c2ccccc2Nc2nnc(-c3ccccc3)cc21	Wee1 stabilizer 9.1
CCN(CC)C(=O)Cn1nc(C)n2c(cc3oc(C)cc32)c1=O	none (no result: p47phox inh, Wee1 stabilizer, HSV augment, Furin inhibitor)
O=C(NCc1ccco1)c1ccc(COc2ccccc2Cl)cc1	Wee1 stabilizer 13
COCCNC(=O)C1CC(c2cccc(Br)c2)=NO1 (centres undefined)	none (no result: p47phox inh, Wee1 stabilizer, HSV augment, Furin inhibitor)
O=C1CC(/C=C/c2ccccc2)(C(=O)NC2CCCCC2)N1c1ccc2c(c1)OCO2 (centres undefined)	none (no result: p47phox inh, Wee1 stabilizer, HSV augment, Furin inhibitor)
CC1CCc2c(sc(NC(=O)/C=C/C(=O)O)c2C#N)C1 (centres undefined)	none (no result: p47phox inh, Wee1 stabilizer, HSV augment, Furin inhibitor)
CC(C)Nc1nc(NC(N)=O)nc(NC(C)C)n1	none (no result: p47phox inh, Wee1 stabilizer, HSV augment, Furin inhibitor)
O=S(=O)(c1ccc(Oc2ccc(S(=O)(=O)N(CCO)CCO)cc2)cc1)N(CCO)CCO	none (no result: HSV augment)
CCOc1cc(C)nc(NCc2ccccc2)n1	EP2 mod 63.3
Cc1ccc(-n2c(C3CC3c3ccc(Cl)cc3)n[nH]c2=S)cc1 (centres undefined)	none
O=c1[nH]c(=S)[nH]cc1Oc1ccc(Cl)cc1Cl	Wee1 stabilizer 9.0
CCCc1c(C(=O)Nc2cc(C(C)(C)C)on2)cnn1-c1ccccc1	Wee1 stabilizer 9.8
O=C(Nc1nc2ccsc2c(=O)s1)c1ccc(Cl)cc1	PGE2 EP2 inh 43.2
COCCN(CCOC)c1ncnc2c1cnn2-c1ccccc1	EP2 mod 78 (no result: Wee1 stabilizer)
COc1ccc(-n2cccc2/C=C2/NC(=O)N(c3cccc(Cl)c3)C2=O)cc1	Wee1 stabilizer 8.9
COc1cc(NS(=O)(=O)c2ccc(NC(=S)NC(=O)CC(C)C)cc2)nc(OC)n1	none
O=C(NC1CCCC1)C(c1ccccc1Cl)N(Cc1ccco1)C(=O)Cc1cccs1 (centres undefined)	EP2 mod 63.5 (no result: p47phox inh, Wee1 stabilizer, HSV augment, Furin inhibitor)
CC1=NC(=O)C(N=O)N1c1ccccc1 (centres undefined)	PGE2 EP2 inh 50.8 (no result: p47phox inh, Wee1 stabilizer, HSV augment, Furin inhibitor)
COc1cc(SC)ccc1C(=O)Nc1ccc(C)cc1	none
CCOC(=O)/C(=N\Nc1ccc(Cl)cc1)c1csc(Nc2ccccc2)n1	PGE2 EP2 inh 44
O=c1c(Cl)c(N2CCN(CCO)CC2)cnn1-c1ccccc1	none (no result: p47phox inh, Wee1 stabilizer, HSV augment, Furin inhibitor)
COC(=O)c1cc2ccccc2oc1=O	none
c1ccc(-n2c3ccccc3c3ccccc32)cc1	EP2 mod 64
Cn1c(NC(=O)/C=C/c2ccccc2)cc(=O)n(C)c1=O	Wee1 stabilizer 8.9
CC(=O)NS(=O)(=O)c1ccc(NC(=O)COc2ccc(C(=O)c3ccccc3)cc2)cc1	Wee1 stabilizer 10.4
CCCSC1=N/C(=C/c2ccsc2)C(=O)N1c1ccccc1	EP2 mod 63
CCN1/C(=C/c2ccc3cc(C)ccc3[n+]2CC)Sc2cc(C)c(C)cc21	PGE2 EP2 inh 76.3 (no result: HSV augment)
O=C(C1CCCN(Cc2ccccc2)C1)N1CCCCC1 (centres undefined)	none
COc1ccc(CN(CCC#N)CCC2(c3ccccc3)CC(C)N(C)CC2C)cc1OC (centres undefined)	none
COc1nc(C)ccc1-c1noc(-c2cccc(C)c2)n1	none (no result: p47phox inh, Wee1 stabilizer, HSV augment, Furin inhibitor)
Cc1ccc(-c2nc3cccnc3s2)cc1NC(=O)c1ccco1	none (no result: p47phox inh, EP2 mod, PGE2 EP2 inh)
O=C(NCC1(c2ccccc2)CCCC1)C(=O)NCC1(c2ccccc2)CCCC1	none
O=C(COc1ccc(F)cc1)c1c(O)cc(O)cc1O	none
C#CCOCCOCCOCCNc1nc(N2CCN(C(=O)C(CCC(=O)O)n3cc(C(N)CC(C)C)nn3)CC2)nc(N2CCN(C(=O)C(Cc3cc4ccccc4[nH]3)n3cc(C(N)Cc4ccc(O)cc4)nn3)CC2)n1 (centres undefined)	none (no result: HSV augment, PGE2 EP2 inh)
COc1ccc(CN(Cc2cc3cccc(C)c3[nH]c2=O)S(=O)(=O)c2ccc(OC)cc2)cc1	none (no result: p47phox inh, Wee1 stabilizer, HSV augment, Furin inhibitor)
COc1ccc2nc(NC(=O)c3c(OC)cccc3OC)sc2c1	none (no result: p47phox inh, Wee1 stabilizer, HSV augment, Furin inhibitor)
Cc1cccc(Nc2nc(N)c([N+](=O)[O-])c(NCc3ccccc3)n2)c1	EP2 mod 76
CCOc1cc(/C=C/C(=O)O)ccc1OCc1ccccc1	none
CN(Cc1ccccc1)C(=O)c1ccc2c(c1)OCO2	none
CCOC(=O)C1=C(COc2ccc(C)cc2)NC(=O)NC1c1cc(C)ccc1C (centres undefined)	p47phox inh active
CCOc1ccc(N(CC(=O)Nc2c(C)n(C)n(-c3ccccc3)c2=O)S(=O)(=O)c2ccccc2)cc1	Wee1 stabilizer 10.6
Cc1ccc(S(=O)(=O)N2CCN(C3CC(=O)N(CCc4ccccc4)C3=O)CC2)cc1C (centres undefined)	Wee1 stabilizer 9.9
COc1ccc(/C(O)=C2/C(=O)C(=O)N(Cc3cccnc3)C2c2ccc(OC)c(OC)c2)c(C)c1 (centres undefined)	none (no result: p47phox inh, Wee1 stabilizer, HSV augment, Furin inhibitor)
COc1ccc(OC)c(/C=C/C(=O)Nc2ccc3c(c2)CCC3)c1	none
O=C(CN1CCC(c2ccccc2F)CC1)N1CCCC1	none (no result: p47phox inh, Wee1 stabilizer, HSV augment, PGE2 EP2 inh, Furin inhibitor)
CCCCNC(=S)N/N=C/C1=CCC2CC1C2(C)C (centres undefined)	Wee1 stabilizer 8.9
Cc1ccc(NC(=O)COC(=O)c2ccccn2)cc1Cl	none (no result: p47phox inh, Wee1 stabilizer, HSV augment, Furin inhibitor)
COc1ccc(OC)c2c1C(=O)C(Cl)=C(Cl)C2=O	p47phox inh 90.3, PGE2 EP2 inh 112.0
O=C(COC(=O)c1ccc2c(c1)C(=O)N(c1cccc3ncccc13)C2=O)c1ccc(Cl)cc1	p47phox inh 56
